Measured values published in PubChem BioAssay (NCI).
Compounds without any hit were thinned out: in the full panel of roughly 79,000, 15% have a hit. Activity calls are given as the source filed them. No stated cut-off is given here; in the data, active means growth inhibition above about 70%; inactive means the rest.

Columns and labels:
[1] = NCI Yeast Anticancer Drug Screen. Data for the rad50 strain (AID 155);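 further: 0% = growth of vehicle-only cultures of the same strain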; conditions: S. cerevisiae rad50 strain growth inhibition, hits give high values
Outline: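 Readout: growth inhibition relative to vehicle-treated cultures. Compound exposure was carried out in a genetically defined yeast strain deficient in DNA damage repair.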

[2] = NCI Yeast Anticancer Drug Screen. Data for the mec2-1 strain (AID 157); conditions: S. cerevisiae mec2-1 strain, hits give high values
Outline: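 Compounds were applied to mec2-1 yeast cells. Their growth was then compared with that of vehicle-treated cultures to give growth inhibition.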

[3] = NCI Yeast Anticancer Drug Screen. Data for the sgs1 mgt1 strain (AID 161);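 further: 0% = growth of cultures given vehicle only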; conditions: S. cerevisiae sgs1 mgt1 strain, hits give high values
Outline: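 Yeast cells carrying a defined DNA-repair defect were exposed to test compounds. Growth inhibition was measured relative to vehicle-treated controls.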

[4] = NCI Yeast Anticancer Drug Screen. Data for the cln2 rad14 strain (AID 165);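 further: 0% = growth equal to vehicle treated cultures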; conditions: S. cerevisiae cln2 rad14 strain, hits give high values
Outline: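 Strain: cln2 rad14 yeast, altered in cell cycle control and DNA damage repair. Read-out: growth inhibition vs vehicle.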

[5] = NCI Yeast Anticancer Drug Screen. Data for the bub3 strain (AID 167); conditions: S. cerevisiae bub3 mutant strain, hits give high values
Outline: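 Readout: yeast growth inhibition, expressed relative to vehicle-only wells. The test organism is a mutant strain from a panel with lesions in DNA repair or checkpoint genes.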

[6] = NCI Yeast Anticancer Drug Screen. Data for the mlh1 rad18 strain (AID 175); conditions: S. cerevisiae mlh1 rad18 strain growth inhibition, hits give high values
Outline: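 A repair-deficient yeast strain is exposed to test compound, and growth is scored relative to vehicle-treated controls.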

[7] = at 5.0 µM (retest, dose inferred, filed as 0.5)
[8] = at 50.0 µM (retest, dose inferred, filed as 5.0)

Measured: growth inhibition

CCCCCCCCCCCCCCSC(=NC)NC
active: [1]; [7] 99% | [1]; [8] 99% | [1]; at 50.0 µM 99.5% | [2]; [7] 99% | [2]; [8] 99% | [2]; at 50.0 µM 99.8% | [3]; [7] 100% | [3]; [8] 99% | [3]; at 50.0 µM 99.5% | [4]; [7] 99% | [4]; [8] 99% | [4]; at 50.0 µM 98.9% | [5]; [7] 99% | [5]; [8] 99% | [5]; at 50.0 µM 99.5% | [6]; [7] 98% | [6]; [8] 99% | [6]; at 50.0 µM 99.4%

O=[N+]([O-])c1ccc(-c2nc3ccc(F)cc3[nH]2)o1
inactive: [4]; [7] 34%
active: [1]; [7] 73% | [1]; [8] 99% | [1]; at 50.0 µM 99.6% | [2]; [7] 90% | [2]; [8] 99% | [2]; at 50.0 µM 99.8% | [3]; [7] 86% | [3]; [8] 100% | [3]; at 50.0 µM 99.7% | [4]; [8] 98% | [4]; at 50.0 µM 98.5% | [5]; [7] 70% | [5]; [8] 100% | [5]; at 50.0 µM 99.7% | [6]; [7] 94% | [6]; [8] 99% | [6]; at 50.0 µM 99.7%

C/C=C/CC(C/C=C/C)C1CC[N-]CC1.C/C=C/CC(C/C=C/C)C1CC[N-]CC1.[Cl][Pt+2]([Cl])([Cl])[Cl]
inactive: [1]; [7] 8% | [2]; [7] -62% | [3]; [7] 3% | [4]; [7] 4% | [4]; [8] 58% | [5]; [7] -3% | [6]; [7] 7%
active: [1]; [8] 88% | [1]; at 50.0 µM 97.3% | [2]; [8] 78% | [2]; at 50.0 µM 98.8% | [3]; [8] 91% | [3]; at 50.0 µM 98.8% | [4]; at 50.0 µM 97.7% | [5]; [8] 85% | [5]; at 50.0 µM 98% | [6]; [8] 88% | [6]; at 50.0 µM 98.6%

CCOc1ccc2c(c1)[n+]([O-])c(-c1ccc(Cl)cc1)c(N)[n+]2[O-]
inactive: [1]; [7] 24% | [2]; [7] 23% | [3]; [7] 50% | [4]; [7] 34% | [5]; [7] 63% | [6]; [7] 68%
active: [1]; [8] 99% | [1]; at 50.0 µM 99.2% | [2]; [8] 99% | [2]; at 50.0 µM 98.2% | [3]; [8] 100% | [3]; at 50.0 µM 99.3% | [4]; [8] 98% | [4]; at 50.0 µM 98.8% | [5]; [8] 99% | [5]; at 50.0 µM 99.2% | [6]; [8] 99% | [6]; at 50.0 µM 98.8%

Cn1cc(NC(=O)c2cc(NC(=O)CCCCCCCCC(=O)Nc3cc(C(=O)Nc4cc(C(=O)NCCC(N)N)n(C)c4)n(C)c3)cn2C)cc1C(=O)NCCC(=N)N
inactive: [4]; [7] 45%
active: [1]; [7] 83% | [1]; [8] 98% | [1]; at 50.0 µM 89.8% | [2]; [7] 87% | [2]; [8] 98% | [2]; at 50.0 µM 90.8% | [3]; [7] 80% | [3]; [8] 99% | [3]; at 50.0 µM 91.5% | [4]; [8] 95% | [4]; at 50.0 µM 88% | [5]; [7] 86% | [5]; [8] 98% | [5]; at 50.0 µM 91.5% | [6]; [7] 88% | [6]; [8] 97% | [6]; at 50.0 µM 90%

Oc1ccc(-c2ccccc2)cc1Br
active: [1]; [8] 99% | [1]; at 50.0 µM 99.4% | [2]; [8] 100% | [2]; at 50.0 µM 99.7% | [3]; [8] 99% | [3]; at 50.0 µM 99.5% | [4]; [8] 99% | [4]; at 50.0 µM 98.5% | [5]; [8] 99% | [5]; at 50.0 µM 99.5% | [6]; [8] 99% | [6]; at 50.0 µM 99.5%
inactive: [1]; [7] 14% | [2]; [7] 3% | [3]; [7] 1% | [4]; [7] -9% | [5]; [7] -3% | [6]; [7] 9%

CC1CCC(C(C)C2C(O)CC3C4CC=C5CC(O)CCC5(C)C4CCC32C)NC1 (configuration not stated)
active: [1]; [8] 81% | [3]; [8] 96% | [3]; at 50.0 µM 88.5% | [5]; [8] 70%
inactive: [1]; [7] -23% | [1]; at 50.0 µM 66.8% | [2]; [7] 1% | [2]; [8] 18% | [2]; at 50.0 µM 25.1% | [3]; [7] 12% | [4]; [7] 3% | [4]; [8] 23% | [4]; at 50.0 µM 23.8% | [5]; [7] -1% | [5]; at 50.0 µM 10.9% | [6]; [7] 10% | [6]; [8] 54% | [6]; at 50.0 µM 57.5%

Cc1cccc(C)c1N1C(=O)C(=O)C(c2nc3ccccc3s2)/C(=N/NC(=O)c2ccccc2O)C1=O (configuration not stated)
active: [1]; at 50.0 µM 71.9%
inactive: [1]; [7] 26% | [1]; [8] 26% | [2]; [7] 16% | [2]; [8] 16% | [2]; at 50.0 µM 56.2% | [3]; [7] 26% | [3]; [8] 26% | [3]; at 50.0 µM 48.9% | [4]; [7] 21% | [4]; [8] 21% | [4]; at 50.0 µM 69.5% | [5]; [7] 19% | [5]; [8] 19% | [5]; at 50.0 µM 66% | [6]; [7] 34% | [6]; [8] 34% | [6]; at 50.0 µM 48.5%

Cc1c(C#N)c(N)nc2c(C(N)=O)nsc12
inactive: [1]; [7] -2% | [1]; [8] -13% | [1]; at 50.0 µM 13.2% | [2]; [7] -2% | [2]; [8] -8% | [2]; at 50.0 µM 8.75% | [3]; [7] -3% | [3]; [8] -9% | [3]; at 50.0 µM 10.7% | [4]; [7] -2% | [4]; [8] -18% | [4]; at 50.0 µM 53.6% | [5]; [7] 9% | [5]; [8] 16% | [5]; at 50.0 µM -8.4% | [6]; [7] -1% | [6]; [8] -11% | [6]; at 50.0 µM 26.2%
